Measured values: the supplement of paper PMC6555819

tested on: PXR:RXRa (NR concentration 270 nM, RXRa partner concentration 90 nM); assay: PBM binding z-score (relative to random genomic background probes); higher = stronger binding; sequences stand for … in GC…GCGATTGACAGCGTAGAATGAAGG
Outline: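 Scanned fluorescence from custom Agilent 4×180K protein-binding microarrays was regression-normalized. Binding z-scores use random background probes as reference. Ligand-free nuclear receptor dimers were incubated on the arrays for 1 h and detected with antibodies against each partner (one per run).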

Row | Sequence | PBM binding z-score
1 | TGAATGAGGTTAAAGATCAGGGACCGTGGCGTCG | 1.94
2 | CAAACTTGGTCACGAAAGGTCAAAGTCGAATGAC | 6.21
3 | GGAACGAGGGCAAAGTTGATTGCATCTGTCGACG | 1.16
4 | CCTCGGAGGACAGAAGGTCAGAGCGGTCCGCTTT | 1.91
5 | CAGCCTCGGTCAGGGCCAGTATAGGAGGAACGTT | -0.881
6 | TCGAGTAGGTTAGTCGAGGCATTCAGCCAACATA | -0.24
7 | CGTCCAATGTCATAGGAGGTCAGTGAAGACAGAT | 3.91
8 | GCTGCTTGGTCAGGTTGGTCAGCTAACGGGTACG | -0.298
9 | GCAGACAGGTGAAGCGCAGGTAACTCAGGGTGGC | -0.484
10 | GCTAGCAGGCCATTTGGGTCCCTCAATGACGGGC | -0.687
11 | ATCTCTAGGTTACCAAGTTCAGTGAATGCCGAAC | 3.34
12 | CGTCCAAGGTCAATGCTAAGTCAGTGAAAGCATT | 3.51
13 | ATCGAAAGGTCTAGGTGAGTATAGAGAAAGGGAA | 0.216
14 | CATACAGGGTCAGCTTGGCCAGAGTAGGGACGGC | 2.01
15 | CCTACTGGGCTACGAAAGGTCATTGATTCAGTGA | 5.08
16 | ATATGTAGGTTGCATCCGGGTCATTCAGGCTATG | 2.76
17 | TAGCCTAGGTCATTCAAGGGCCAGTATAGAAAGC | 2.5
18 | AGAATGAGGATACCAAAGATCAGGGAAACGCTTG | -0.349
